# Measured values published in PubChem BioAssay (Tox21).
# Several values for one entry are separate records, joined by “and”; a condition that tells them apart may be missing. Equal values may be shown once. Inconclusive results are not listed. A call without a number means that no potency is given here. Unmarked numbers belong to inactive results. Activity calls are given as the source filed them. Calls come from the whole dose curve; as a rule, active = well fitted activation curve with a large enough effect in the repeat runs; inconclusive = weak or mixed curves; inactive = flat fitted curve, though single readings scatter.
# Assay: Caspase-3/7 induction in HepG2 cells by small molecules, qHTS assay (AID 1346978); note: nearly all actives have a fitted effect of over 15% in size
# Settings: HepG2 caspase-3/7 activation, Caspase-Glo luminescence, 17 h; series mostly up to 92.4 µM
# Description: National Center for Advancing Translational Sciences [NCATS] NIH Chemical Genomics Center [NCGC] U.S. Environmental Protection Agency [EPA] National Institutes of Environmental Health Sciences [NIEHS] National Toxicology Program [NTP] Assay overview: Apoptosis is a process of programmed cell death and plays a central role in the development of multicellular organisms. It is a highly regulated process and induces cell death by activating caspases, which are the members of cysteine aspartic acid-specific protease (caspase) family. Caspases involved in apoptosis are classified by their mechanism of action as initiator caspases (caspase-2, -8, -9 and -10) and executioner caspases (caspase-3, -6, and -7). Inhibition of apoptosis results in number of cancers, autoimmune diseases, inflammatory diseases and viral infection. To identify small molecule compounds that induce apoptosis, a homogeneous, luminescent Caspase-Glo 3/7 assay was used. Wild type HepG2 cells were used to screen Tox21 libraries for identifying caspase-3/7 activity inducers.
# Assay Protocol Summary: HepG2 cells were dispensed at 2,000 per well in 5uL of culture medium into white solid bottom 1536-well plates (Corning Life Sciences, Corning, NY) using a Multidrop Combi (Thermo Scientific, Waltham, MA) dispenser. The assay plates were incubated at 37 C and 5% CO2 for 5hr, and then 23nL of compounds dissolved in DMSO and positive control were transferred using a Pintool station (Wako, San Diego, CA). The assay plates were incubated at 37C and 5% CO2 for 17hr. For caspase-3/7 activity read, 4uL of Caspase-Glo 3/7 reagent (Promega Corporation, Madison, WI) was added to each well of the assay plates using Flying Reagent Dispenser (FRD, Aurora Discovery, San Diego, CA) and incubated the assay plates at room temperature for 30min. The luminescence signal was quantified using a ViewLux plate reader (Perkin Elmer, Shelton, CT).
# Potency is the fitted concentration of half-maximal effect.
SMILES,Potency,caspase activation
CC(C)(C)NCC(O)COc1ccccc1OCC1CCCO1 (stereo not given),inactive,–
CCCCCCCCCCCCCCCCCl,–,-0.588% [at 19 µM]
COC(c1ccccc1)(c1ccccc1)[C@H](Oc1nc(C)cc(C)n1)C(=O)O,inactive,–
CC[C@@H](N)CO,inactive,–
Cc1cccc(O)c1C,inactive,–
CC(C)(O)CCC(C)(C)O,inactive,–
O,inactive,–
Oc1c(Cl)cc(Cl)c(Cl)c1Cc1c(O)c(Cl)cc(Cl)c1Cl,inactive,–
CCCCN(CCO)CCCC,inactive,–
[Cl][In]([Cl])[Cl],inactive,–
O=C(OCc1ccccc1)c1ccc(O)cc1,inactive,–
CC1COc2c(N3CCN(C)CC3)c(F)cc3c(=O)c(C(=O)O)cn1c23 (stereo not given),inactive,–
CCCCCCCCCCCC[N+](C)(C)C,inactive,–
C[N+]1([O-])CCOCC1,inactive,–
CC(C)(c1ccccc1)c1ccc(Nc2ccc(C(C)(C)c3ccccc3)cc2)cc1,inactive,–
NC(N)=NC(=O)Cc1c(Cl)cccc1Cl,inactive,–
CC(C)CCOCc1ccccc1,inactive,–
Oc1c(Cl)cc(Cl)cc1Sc1cc(Cl)cc(Cl)c1O,inactive,–
C/C=C/c1ccc(OCC)c(O)c1,inactive,–
O=C1OC2(c3ccc(O)cc3Oc3cc(O)ccc32)c2ccccc21,inactive,–

SMILES,Potency,caspase activation
CCCCC/C=C/CC1CC(=O)OC1=O (stereo not given),inactive,–
O=C(O)CP(=O)(O)O,inactive,–
O=S(=O)(O)c1ccc2nc(-c3ccccc3)[nH]c2c1,inactive,–
Cc1cccc2n[nH]nc12,inactive,–
O=C1NCC2(CCN(CCc3ccccc3)CC2)O1,inactive,–
CC(C)(C)NC(=O)[C@@H]1CN(Cc2cccnc2)CCN1C[C@@H](O)C[C@@H](Cc1ccccc1)C(=O)N[C@H]1c2ccccc2C[C@H]1O,inactive,–
Cc1ccc(S(=O)(=O)Oc2ccc(N=Nc3ccc(-c4ccc(N=Nc5c(O)ccc6cc(S(=O)(=O)O)cc(S(=O)(=O)O)c56)c(C)c4)cc3C)cc2)cc1,inactive,–
c1cnc2cc3c(cc2n1)C1CNCC3C1,inactive,–
CCn1c2ccccc2c2cc(N)ccc21,inactive,–
CC(C)(C)c1ccc(O)c(C(C)(C)C)c1,30.5 µM (active) and 54.5 µM (active),–
CCCCCCCCCCCCc1ccccc1O,60.3 µM (active) and 54.5 µM (active),–
c1ccc2c(c1)CCCC2C1=NCCN1 (stereo not given),inactive,–
O=c1n(CC2CO2)c(=O)n(CC2CO2)c(=O)n1CC1CO1 (stereo not given),68.2 µM (active),–
C=CS(=O)(=O)O,inactive,–
CCC(C)(Oc1ccc(C2(c3ccc(OC(C)(CC)C(=O)O)cc3)CCCCC2)cc1)C(=O)O (stereo not given),inactive,–
CCCNC(C)C(=O)Nc1ccccc1C (stereo not given),inactive,–
C=CC(=O)OCCCCCCCC,inactive,–
c1cc(C(c2ccc(OCC3CO3)cc2)C(c2ccc(OCC3CO3)cc2)c2ccc(OCC3CO3)cc2)ccc1OCC1CO1 (stereo not given),inactive,–
O=C(O)c1cccc(C(=O)O)c1,inactive,–
CC(=O)Nc1ccc(C(=O)CCl)cc1,inactive,–
